Source: PubChem BioAssay (National Center for Advancing Translational Sciences (NCATS))
IP6K1 inhibitor = inhibitors of human IP6K1; activity change, % (series mostly up to about 58 µM); actives 0.81% (n = 140,000); IP6K1 kinase, ADP-Glo luminescence, 2 h; stronger effect = lower value; Q92551; in the data active means activity change below about -25%
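ADP-Glo luminescence measures ADP made by human IP6K1 during a 2 h RT reaction with ATP/IP6 (mix at 1.3 mM/130 uM); top library doses 57.5 and 19.1 uM final.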
SNCA expr inhib = reduces expression of the alpha-synuclein gene; Potency, µM (series often up to 57.2 µM), inactives show at the top dose activity change, negative = inhibition, usual class: inhibitors; actives 0.17% (n = 140,000); HEK-293 SNCA-luciferase knock-in, luminescence, 24 h;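 further: potency means the concentration at half of the fitted maximal effect; plate controls were DMSO cells for no effect and cell-free wells for full effect; nearly all actives have a fitted effect of over 45% in size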
HEK293 viab = reduces viability of HEK-293 SNCA reporter cells; HEK-293-SNCA-luc viability, GF-AFC fluorescence, 24 h; Potency, µM (highest dose often 57.1 µM), for inactives: at the highest dose activity change, negative = cytotoxicity, usual class: cytotoxic; actives 0.12% (n = 150,000);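 further: potency means the concentration at half of the fitted maximal effect; 0% = DMSO-treated cells and -100% = medium-only wells without cells; nearly all actives have a fitted effect of over 30% in size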
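HEK-293-SNCA-luc cells (1500/well) plated 24 h, then exposed 24 h to a dilution series; GF-AFC added 30 min at 37C, fluorescence 405/540 nm; normalised to medium-only and DMSO wells, Hill fit.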
FLuc inh = Photinus pyralis luciferase inhibition. purified P. pyralis luciferase, luminescence, biochemical. Potency, µM (series often up to 115 µM), hits mostly inhibitors. actives 2.5% (n = 76,000); further: potency means the concentration at half of the fitted maximal effect; nearly all actives have a fitted effect of over 65% in size
Target sequence (P08659 whole entry, looked up): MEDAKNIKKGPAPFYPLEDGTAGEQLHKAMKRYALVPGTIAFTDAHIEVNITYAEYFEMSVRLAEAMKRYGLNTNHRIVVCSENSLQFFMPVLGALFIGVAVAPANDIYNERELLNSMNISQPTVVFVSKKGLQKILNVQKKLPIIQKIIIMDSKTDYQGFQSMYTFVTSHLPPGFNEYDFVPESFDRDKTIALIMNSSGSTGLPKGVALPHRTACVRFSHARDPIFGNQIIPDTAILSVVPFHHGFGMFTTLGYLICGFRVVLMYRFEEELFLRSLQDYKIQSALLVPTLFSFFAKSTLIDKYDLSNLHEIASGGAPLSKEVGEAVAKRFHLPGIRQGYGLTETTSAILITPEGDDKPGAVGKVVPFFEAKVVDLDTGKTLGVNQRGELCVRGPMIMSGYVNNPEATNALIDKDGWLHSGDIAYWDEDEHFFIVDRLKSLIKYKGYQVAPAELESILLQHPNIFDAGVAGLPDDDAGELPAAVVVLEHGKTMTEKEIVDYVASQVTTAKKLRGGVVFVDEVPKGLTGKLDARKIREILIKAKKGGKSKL
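Biochemical qHTS: compound (6-point titration) added to 10uM D-luciferin plus 10uM ATP in Tris acetate pH 7.5 buffer with Mg, Tween-20 and BSA, then purified enzyme at 10nM; light output imaged.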
NIH3T3 tox = cytotoxic compounds in NIH 3T3 cells | NIH 3T3 viability, CellTiter-Glo ATP luminescence, 48-72 h | Potency, µM (titrated, usually from 96.7 µM), inactives show at the top dose activity change, negative = cytotoxicity, most hits filed as inhibitors | actives 4.3% (n = 94,000); further: potency means the concentration at half of the fitted maximal effect; nearly all actives have a fitted effect of over 55% in size
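ATP-dependent luminescence (CellTiter-Glo) served as the viability signal for NIH 3T3 cells treated with compound for 48 or 72 hr at 37 °C.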
HEK293 tox = HEK 293 cell cytotoxicity | actives 6.6% (n = 94,000) | AID 1345083 | Potency, µM (titrated, usually from 115 µM), without a hit: top-dose activity change, negative = cytotoxicity, usual class: inhibitors | HEK 293 viability, ATP luminescence (CellTiter-Glo), 48-72 h; further: potency means the concentration at half of the fitted maximal effect; nearly all actives have a fitted effect of over 60% in size
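HEK 293 cells at 250 cells/well were exposed to compounds by pintool transfer for 48 or 72 hr at 37 degree Celsius, 5% CO2. Viability was read as ATP-coupled luminescence with CellTiter-Glo after 10 min at room temperature.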
Active calls of the source: *; i = inactive; u = inconclusive; x = no result shown; [ ] = dose if it differs, or a comment. Shown are actives, neighbours in structure and some others; about 7.3% of the full set was active somewhere. Unless noted, the call rests on the fitted dose curve; in most records, active means well fitted curve in the direction sought with a large enough effect; inconclusive means small, poorly fitted or top-dose-only effect, or another doubt; inactive means no such curve, though single readings can be large; an effect the other way counts as inactive or inconclusive. Unless noted, on the % scale 0 is the no-effect control and ±100 the full control effect.

SMILES | IP6K1 inhibitor | SNCA expr inhib | HEK293 viab | FLuc inh | NIH3T3 tox | HEK293 tox
Cc1ccc(C(=O)NC2CCN(Cc3cccc(-c4ccc(F)c(F)c4)c3)CC2)cc1 | -4.3 | u | -11.4% | x | 35.5µM* | u
O=C(NCc1ccc(F)cc1)C1CCCN(Cc2cccc(-c3ccc(F)cc3F)c2)C1 (configuration not stated) | -15.8 | -21.4% | -1.5% | x | 44.7µM* | u
CN(C)c1ccc(CNC2(Cc3cc(-c4ccccc4)on3)COC2)cc1 | 19.2 | 7.4%[87.6 µM] | -8.8%[87.6 µM] | i | -25.7%[174 µM] | 89.1µM*
c1cncc(COc2cc3c(cn2)NCCN(Cc2ccc4[nH]ccc4c2)C3)c1 | -19.6 | 3.6%[87.6 µM] | -27.0%[87.6 µM] | i | u | u
Oc1cccc(CN(Cc2ccsc2)Cc2ccco2)c1 | 0.3 | -21.2% | -8.5% | i | 31.6µM* | 35.5µM*
Cc1cc(C)cc(OCC(=O)c2ccc3c(c2)N(CC(=O)N(C)Cc2ccccc2)C(=O)CO3)c1 | 7.2 | u | u | i | u | 31.6µM*
Cc1nn(-c2ccccc2)c2c1C(C1CC1)N(C1CCN(Cc3cccc(OC(F)(F)F)c3)CC1)C2=O (configuration not stated) | -4.6 | x | x | x | u | -17.8%
O=C(c1cc(-c2ccccc2)n[nH]1)N1CCC2(CC1)N=C(c1ccccc1)NO2 | 7.9 | 19.2% | -12.0% | i | u | u
COC(=O)[C@@H]1Cc2c([nH]c3ccccc23)[C@H]2C[C@@H](NCc3cccnc3)C[C@@H](c3ccc(F)cc3)N21 | -7.3 | -11.3% | -0.4% | i | 20µM* | 22.4µM*
CCC(NC(=O)c1ccc2nc(-c3ccc(F)cc3)cn2c1)c1cccnc1 (configuration not stated) | -5.0 | 95.5% | 1.9% | 15.8µM* | u | u
O=[S+]1([O-])c2cccnc2O[C@@H](COCc2ccccc2)CN1CCc1ccccc1 | 8.7 | -19.6%[25.6 µM] | -4.1%[23.9 µM] | x | u | u
CN(C)c1ccc(CNC2(Cc3cc(COc4ccccc4)on3)COC2)cc1 | -18.1 | 4.0%[87.6 µM] | -18.1%[87.6 µM] | i | u | u
COCCOc1ccc2c(n1)CCN(C(=O)CC1CCCCC1)C2 | -22.5 | 69.6% | -0.6%[12.5 µM] | u | u | u
COc1ccccc1-c1ccc2c(n1)CN(Cc1csc(C)n1)C(=O)CO2 | -5.9 | 7.3%[87.6 µM] | 2.8%[87.6 µM] | i | 44.7µM* | -11.0%[172 µM]
C[C@H]1CCCN1C(=O)c1nnc(COc2cccc(C(F)(F)F)c2)n1-c1cccnc1 | -13.5 | -12.5%[87.6 µM] | 7.9%[87.6 µM] | i | 100µM* | u
O=C(CCC[C@H]1NC[C@@H]2C[C@H]1CN(Cc1ccccc1)C2)Nc1cccc(F)c1 | -17.8 | 11.8% | 5.2% | i | u | u
O=C(CCC1CCN(c2cc(NC3CC3)ncn2)CC1)NCC1CC1 | -5.9 | 1.41µM* | 7.4% | u | 1.5% | -1.0%
COc1ccccc1CCC(=O)N1CCCC(Nc2ccc(F)cc2)C1 (configuration not stated) | 25.1 | -20.3% | -2.7% | i | -19.9% | u
Cc1nc(CN2CCN(C(=O)C(c3ccccc3F)N(C)C)CC2)cs1 (configuration not stated) | 14.9 | -7.2% | -3.3% | i | 1.0% | 3.8%
Cn1cc(CN2CC[C@H](c3nc4ccccc4[nH]3)C2)c2ccccc21 | 22.9 | 21.9%[87.6 µM] | -16.0%[87.6 µM] | i | u | 50.1µM*
OCC1CN(C2CCC2)CC12CCN(Cc1cc(F)ccc1F)CC2 (configuration not stated) | 27.3 | u | -12.0%[12.5 µM] | i | u | 39.8µM*
Cc1ccc(Nc2ccnc(N3CCCC(C(=O)NCc4cccs4)C3)n2)cc1 (configuration not stated) | -6.7 | -26.8% | -4.6%[12.5 µM] | x | 17.8µM* | 10µM*
COc1cccc(NC(=O)c2ccc3c(c2)C(O)CCCCCN3C)c1 (configuration not stated) | 3.5 | 42.9% | -12.6% | 35.5µM* | u | u
COc1ccc(Cn2c3c(c(=O)n2Cc2ccccc2)CCN(C(=O)C2CCOCC2)C3)cc1 | 6.2 | 30.0% | 4.0% | i | 25.1µM* | i
CC(C)CC(=O)N1C[C@H](C(N)=O)[C@H]2c3ccccc3N(C)C(=O)[C@]21C | -9.6 | -8.3%[25.6 µM] | -20.9%[23.9 µM] | x | -21.2%[46.1 µM] | u
SMILES | IP6K1 inhibitor | SNCA expr inhib | HEK293 viab | FLuc inh | NIH3T3 tox | HEK293 tox
O=C(Nc1ccccc1)c1ccc2c(c1)OCCN(c1ccccc1)C2 | 0.6 | 77.0%[87.6 µM] | -25.6%[87.6 µM] | u | -62.5%[138 µM] | 112µM*
CCC(NC(=O)c1cc(OC)ccc1OC1CCN(C(C)=O)CC1)c1ccncc1 (configuration not stated) | 4.2 | 9.6% | -6.5% | i | -18.6% | -4.2%
COc1ccc(-c2cc3c(=O)n(CCNC(=O)c4cccc5[nH]ccc45)ccn3n2)cc1 | -6.3 | 76.5% | -14.0% | 6.31µM* | u | 31.6µM*
CNC(=O)c1c(F)cccc1Nc1nc(Nc2cc3c(cc2OC)CCN3C(=O)CN(C)C)nc2[nH]ccc12 | -5.3 | 13.6µM* | -17.3% | x | x | x
Cc1cc(C)nc(CNC(=O)c2ccc3nc(-c4ccc(F)cc4)cn3c2)n1 | 1.7 | 20.0% | 10.8% | i | 4.8% | 0.6%
O=C(NC1C=CS(=O)(=O)C1)c1ccc2nc(-c3ccc(F)cc3)cn2c1 (configuration not stated) | 0.6 | 73.5% | -23.0% | 39.8µM* | u | 44.7µM*
Cc1nn(-c2ccccc2)c2c1C(C)N(C1CCCN([S+](=O)([O-])c3cccs3)C1)C2=O (configuration not stated) | 10.7 | x | x | x | -10.3% | 2.1%
CN1c2cc(C(=O)Nc3cccc(C#N)c3)ccc2C(=O)N2CCCCCC21 (configuration not stated) | 12.0 | 96.5% | 21.8%[12.5 µM] | 28.2µM* | u | u
O=Cc1ccccc1-c1cnc2ccccc2c1 | -6.2 | 59.6%[87.6 µM] | -8.0%[87.6 µM] | x | 79.4µM* | -25.2%[172 µM]
C[S+](=O)([O-])N1CCC(Cn2ccc3c(N4CCOCC4)nc(-c4cccc(C(N)=O)c4)cc32)CC1 | 11.6 | 30.2% | -3.8% | i | u | -13.8%
CC(C)c1ccc(OCc2nnc(C(=O)N3CCC[C@@H]3C)n2-c2cccnc2)cc1 | -18.2 | 3.2%[87.6 µM] | -9.5%[87.6 µM] | i | 14.1µM* | u
CC(=O)Nc1cccc(C(=O)NCCn2ccn3nc(-c4ccc(F)cc4)cc3c2=O)c1 | 3.4 | 81.8% | -15.9% | 20µM* | u | 44.7µM*
